{"source": "PubChem BioAssay (NCATS)", "note": "Results filed as inconclusive are left out. Where a call stands in place of a potency, no number is given. Active and inactive are the calls of the source. Unless noted, calls follow the shape of the dose curve; as a rule, active = well fitted curve in the direction sought with a large enough effect; inconclusive = small, poorly fitted or top-dose-only effect, or another doubt; inactive = no such curve, though single readings can be large; an effect the other way counts as inactive or inconclusive."}
{"target": "Alpha-galactosidase (Coffea arabica) (UniProt Q42656)", "sequence (Q42656 whole entry, looked up)": "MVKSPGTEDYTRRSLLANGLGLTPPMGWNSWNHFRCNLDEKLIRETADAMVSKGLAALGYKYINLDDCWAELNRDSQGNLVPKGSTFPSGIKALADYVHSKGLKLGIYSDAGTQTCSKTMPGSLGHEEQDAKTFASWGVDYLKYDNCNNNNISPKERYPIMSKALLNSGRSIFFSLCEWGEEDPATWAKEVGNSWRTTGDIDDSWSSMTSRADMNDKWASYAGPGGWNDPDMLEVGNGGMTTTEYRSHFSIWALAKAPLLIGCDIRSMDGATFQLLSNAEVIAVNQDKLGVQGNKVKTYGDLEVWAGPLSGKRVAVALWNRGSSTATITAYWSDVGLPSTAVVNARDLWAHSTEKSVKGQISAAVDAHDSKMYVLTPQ", "assay": "Counterscreen for Glucocerebrosidase Inhibitors: qHTS Assay for Coffee Bean alpha-Galactosidase at pH 4.5 (AID 957)", "details": "purified coffee bean alpha-galactosidase, fluorogenic substrate; series mostly up to 76.9 µM", "outline": "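Fluorogenic qHTS at pH 4.5 (citrate buffer with Tween-20): 2 nM enzyme, 80 uM 4-MU-alpha-galactoside substrate, compound titrated 0.7 nM to 77 uM, 20 min room temperature. Glycine/NaOH stop; 4-MU read Ex 365/Em 440; Hill-equation AC50 against no-enzyme and enzyme controls.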"}
{"molecule": "Cn1cc(C2=C(c3ccc(Cl)cc3Cl)C(=O)NC2=O)c2ccccc21", "outcome": "inactive"}
{"molecule": "NC/C=C\\C(=O)O", "outcome": "inactive"}
{"molecule": "Nn1nnc2ccccc21", "outcome": "inactive"}
{"target": "Alpha-galactosidase (Coffea arabica) (UniProt Q42656)", "assay": "Counterscreen for Glucocerebrosidase Inhibitors: qHTS Assay for Coffee Bean alpha-Galactosidase at pH 5.9 (AID 998)", "details": "coffee bean alpha-galactosidase enzyme assay; series mostly up to 76.9 µM", "outline": "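In 50 mM citric acid pH 5.9 with 0.005% Tween-20, coffee bean enzyme hydrolyses 80 uM 4-MU alpha-D-galactopyranoside over 20 min at RT. Activity is normalized to controls; AC50 comes from Hill-modelled concentration-response data.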"}
{"molecule": "Cn1cc(C2=C(c3ccc(Cl)cc3Cl)C(=O)NC2=O)c2ccccc21", "outcome": "inactive"}
{"molecule": "NC/C=C\\C(=O)O", "outcome": "inactive"}
{"molecule": "Nn1nnc2ccccc21", "outcome": "inactive"}
{"test_system": "not listed separately", "assay": "Validation screen for inhibitors of Lassa infection (AID 463096; calls by dose curve)", "details": "Lassa virus infection, cell-based; series mostly up to 46.1 µM"}
{"molecule": "C[C@@]1(C2CCCC2)Cc2cc(OCC(=O)O)c(Cl)c(Cl)c2C1=O", "Potency": "inactive"}
{"molecule": "Cn1cc(C2=C(c3ccc(Cl)cc3Cl)C(=O)NC2=O)c2ccccc21", "Potency": "inactive"}
{"molecule": "NC/C=C\\C(=O)O", "Potency": "inactive"}
{"molecule": "Nn1nnc2ccccc21", "Potency": "inactive"}
{"test_system": "not listed separately", "assay": "Inducers of the Endoplasmic Reticulum Stress Response (ERSR) in human glioma: Validation (AID 504836)", "details": "human glioma cells, ER stress response reporter; series mostly up to 38.3 µM", "outline": "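Stably transfected U87-MG human glioma cells carrying a GRP78-based luminescent sensor were seeded at 1000 cells/well, pin-dosed with compounds and incubated 16 h. Luciferase reagent was then added, and end-point luminescence was read after 10 min at room temperature.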"}
{"molecule": "C[C@@]1(C2CCCC2)Cc2cc(OCC(=O)O)c(Cl)c(Cl)c2C1=O", "outcome": "inactive"}
{"molecule": "Cn1cc(C2=C(c3ccc(Cl)cc3Cl)C(=O)NC2=O)c2ccccc21", "outcome": "inactive"}
{"molecule": "NC/C=C\\C(=O)O", "outcome": "inactive"}
{"molecule": "CCc1ccc(/C=C2/SC(=S)NC2=O)cc1", "outcome": "inactive"}
{"molecule": "Nn1nnc2ccccc21", "outcome": "inactive"}
{"test_system": "not listed separately", "assay": "qHTS for Inhibitors of the Functional Ribonucleoprotein Complex (vRNP) of Lassa (LASV) Arenavirus: LASV Primary Screen - GLuc reporter signal (AID 1347082; calls by dose curve; tested in HEK293 reporter line; also: nearly all actives have a fitted effect of over 60% in size; also: potency is read from the fitted curve at half-maximal effect)", "details": "LASV minigenome vRNP, Gaussia luciferase reporter; series mostly up to 57.5 µM"}
{"molecule": "CCN(CC)CCCCNc1ncc2c(n1)N(C)C(=O)N(c1c(Cl)c(OC)cc(OC)c1Cl)C2", "Potency": "34.3 µM (active)"}
{"molecule": "COc1cc2c(cc1OC)-c1cc3cc(OC)c(OC)cc3c(=O)n1CC2", "Potency": "inactive"}
{"molecule": "OCC1OC(n2cnc3c(NCc4ccccc4O)ncnc32)C(O)C1O", "note": "(stereo not given)", "Potency": "inactive"}
{"molecule": "O=C1NC(=O)C(=Cc2ccc3nccnc3c2)S1", "Potency": "inactive"}
{"molecule": "Cc1ccc([C@@H]2O[C@H](CO)[C@@H](O)[C@H](O)[C@@H]2O)cc1Cc1ccc(-c2ccc(F)cc2)s1", "Potency": "inactive"}
{"molecule": "CC1(C)CCC[C@@]2(C)C1CC[C@@](C)(O)[C@@H]2CC[C@@](C)(O)C1CO1", "note": "(stereo not given in full)", "Potency": "inactive"}
{"molecule": "C=C1C(=O)O[C@H]2[C@H]1[C@H](OC(=O)/C(C)=C\\C)C[C@]1(CO1)[C@@H]1[C@H](OC(C)=O)C=C(C)[C@]21O", "Potency": "inactive"}
{"molecule": "COc1ccc(-c2cc(=O)c3c(OC)c(OC)c(OC)c(OC)c3o2)cc1", "Potency": "inactive"}
{"molecule": "N#CNC(=NCCCCCCOc1ccc(Cl)cc1)Nc1ccncc1", "Potency": "0.0343 µM (active)"}
{"molecule": "C[C@H](NC(=O)C(C#N)=Cc1cccc(Br)n1)c1ccccc1", "Potency": "inactive"}
{"molecule": "C[C@@]1(C2CCCC2)Cc2cc(OCC(=O)O)c(Cl)c(Cl)c2C1=O", "Potency": "inactive"}
{"molecule": "Cn1cc(C2=C(c3ccc(Cl)cc3Cl)C(=O)NC2=O)c2ccccc21", "Potency": "inactive"}
{"molecule": "NC/C=C\\C(=O)O", "Potency": "inactive"}
{"molecule": "CC=C(C(=CC)c1ccc(O)cc1)c1ccc(O)cc1", "Potency": "inactive"}
{"molecule": "CCc1ccc(/C=C2/SC(=S)NC2=O)cc1", "Potency": "inactive"}
{"molecule": "C[C@]12CC[C@@H]3c4ccc(O)cc4CC[C@H]3[C@H]1C[C@@H](O)[C@H]2O", "Potency": "inactive"}
{"molecule": "OC1c2ccccc2N=C2CCCN21", "note": "(stereo not given)", "Potency": "inactive"}
{"molecule": "CCCn1c(=O)c2[nH]c(-c3cnn(Cc4cccc(C(F)(F)F)c4)c3)nc2n(CC)c1=O", "Potency": "inactive"}
{"molecule": "COC(=O)Nc1ccc(-c2nc(N3CCOCC3)c3cnn(C4CCN(Cc5cccnc5)CC4)c3n2)cc1", "Potency": "0.109 µM (active)"}
{"molecule": "O=c1c(O)c(-c2ccccc2)oc2ccccc12", "Potency": "inactive"}
{"molecule": "COc1cc2c(Nc3ccc(Cl)c(Cl)c3F)ncnc2cc1OCC1C[C@@H]2CN(C)C[C@H]2C1", "Potency": "8.63 µM (active)"}
{"molecule": "CN1CCc2c(c3ccccc3n2Cc2ccc(C(=O)NO)cc2)C1", "Potency": "inactive"}
{"molecule": "Nn1nnc2ccccc21", "Potency": "inactive"}
{"molecule": "CN(Cc1nc2c(N)nc(N)nc2[nH]c1=O)c1ccc(C(=O)NC(CCC(=O)O)C(=O)O)cc1", "note": "(stereo not given)", "Potency": "inactive"}
{"molecule": "Nc1nc(F)nc2c1ncn2[C@@H]1O[C@H](COP(=O)(O)O)[C@@H](O)[C@H]1O", "Potency": "inactive"}
{"molecule": "COc1ccc(Cc2ccc(NC(N)=O)cc2)cc1-c1cccc(Cl)c1", "Potency": "inactive"}
{"molecule": "COc1cc2c(cc1OC)C(C)N(Cc1ccc3c(c1)OCO3)CC2", "note": "(stereo not given)", "Potency": "inactive"}
{"molecule": "C=C1CCC2C(C)(C)[C@H](O)CC[C@@]2(C)[C@@H]1COc1cc(=O)oc2ccccc12", "note": "(stereo not given in full)", "Potency": "inactive"}
{"molecule": "NS(=O)(=O)OC[C@@H]1C[C@@H](n2ccc3c(N[C@H]4CCc5ccccc54)ncnc32)C[C@H]1O", "Potency": "inactive"}
{"molecule": "O=C1NC(=O)C(=Cc2ccc(-c3ccc(F)cc3O)o2)S1", "Potency": "inactive"}
{"molecule": "COc1cc(C(=O)O[C@H]2C/C(C)=C/CC[C@@]3(C)O[C@@H]3[C@H](O)[C@@H]2C(C)C)cc(OC)c1OC", "Potency": "inactive"}
{"molecule": "CNC(=O)c1c(F)cccc1Nc1nc(Nc2cc3c(cc2OC)CCN3C(=O)CN(C)C)nc2[nH]ccc12", "Potency": "inactive"}
{"molecule": "Nc1ncn([C@@H]2O[C@H](CO)[C@@H](O)[C@@H]2O)c(=O)n1", "Potency": "inactive"}
{"molecule": "CC=CC(C)=CC(C)C(=O)CC(O)CC1CC(=O)NC(=O)C1", "note": "(stereo not given)", "Potency": "inactive"}
{"molecule": "CCCCOP(=O)(O)OCCCC", "Potency": "inactive"}
{"molecule": "COc1cc2c(cc1OC)[C@@H]1Cc3ccc(OC)c(OC)c3CN1CC2", "Potency": "inactive"}
{"molecule": "COc1cc2c(oc(=O)c3cc(C)cc(OC)c32)c2c(C3OC(C)C(O)C(C)(O)C3O)ccc(O)c12", "note": "(stereo not given)", "Potency": "inactive"}
{"molecule": "Cc1nccc2c1[nH]c1ccc(Br)cc12", "Potency": "inactive"}
{"molecule": "O=C(C=Cc1ccccc1O)c1ccccc1O", "Potency": "inactive"}
{"molecule": "CC/C=C\\[C@H](O)[C@H](O)C1=C(C)C(=O)[C@]2(O1)C(=O)N[C@@](OC)(C(=O)c1ccccc1)C2O", "note": "(stereo not given in full)", "Potency": "inactive"}
